The test system of experiment [1] is Plasmodium falciparum Sir2 (PF13_0152, Sir2A). The experiment is described as follows: pfSir2 binders on small-molecule microarrays, primary screen, biochemical, small-molecule microarray, 635 nm fluorescence (AID 1098).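 Further: score merges spot fluorescence intensity with its signal-to-noise ratio.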 The following applies: small-molecule microarray binding, fluorescence 635 nm; higher = more signal.
Experiment [2] is described as follows: small-molecule microarray binders of probe aDKK1, primary screen, biochemical, biotinylated probe, 635/667 nm fluorescence (AID 1099).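 Further: score merges 667nm spot fluorescence with signal to noise across triplicate slides.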 The following applies: higher = more signal.
Experiment [3] can be described thus: small-molecule microarray binders of probe aCHRDL2, primary screen, biochemical, biotinylated probe, 635/667 nm fluorescence (AID 1100). The following applies: higher = more signal.
Experiment [4] can be described thus: splicing luciferase reporter signal modulators, primary screen, spliceosome inhibition project, cell-based, HEK293, splice +/- reporter (AID 1101).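 Further: HEK293 cells carrying a splicing-competent luciferase reporter gene; test concentration not given here.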 The following applies: luminescence, 24 h, higher = more signal, called active from +8 up or from −8 down.
Experiment [5] deals with Fibroblast growth factor 10 (Homo sapiens) (UniProt O15520). Put plainly: FGF10 binders on small-molecule microarrays, primary screen, biochemical, small-molecule microarray, 635 nm fluorescence (AID 1102). Conditions: FGF10 binding, fluorescence 635 nm, higher = more signal.
Sequence of Fibroblast growth factor 10 (Homo sapiens) (O15520 whole entry, looked up): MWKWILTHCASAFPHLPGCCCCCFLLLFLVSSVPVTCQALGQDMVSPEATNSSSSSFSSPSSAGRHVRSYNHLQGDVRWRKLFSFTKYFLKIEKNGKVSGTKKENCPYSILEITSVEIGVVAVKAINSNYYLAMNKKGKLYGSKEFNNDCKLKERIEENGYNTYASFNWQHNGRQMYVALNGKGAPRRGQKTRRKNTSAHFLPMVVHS
Experiment [6] has as its system glycogen synthase kinase-3 (GSK3A per assay name; protocol says GSK3B). Put plainly: GSK3 binders on small-molecule microarrays, primary screen, biochemical, small-molecule microarray, 635 nm fluorescence, GSK3A (AID 1103). Further: the record names both GSK3A and GSK3B. Conditions: small-molecule microarray binding, fluorescence 635 nm; higher = more signal.
The target of experiment [7] is Epidermal growth factor receptor (Homo sapiens) (UniProt P00533). Put plainly: EGFR binders on small-molecule microarrays, primary screen, biochemical, small-molecule microarray, 635 nm fluorescence (AID 1104).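 Further: score merges 667 nm emission intensity with spot signal to noise over triplicate slides.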 The following applies: EGFR binding, higher = more signal.
Sequence of Epidermal growth factor receptor (Homo sapiens) (P00533 whole entry, looked up): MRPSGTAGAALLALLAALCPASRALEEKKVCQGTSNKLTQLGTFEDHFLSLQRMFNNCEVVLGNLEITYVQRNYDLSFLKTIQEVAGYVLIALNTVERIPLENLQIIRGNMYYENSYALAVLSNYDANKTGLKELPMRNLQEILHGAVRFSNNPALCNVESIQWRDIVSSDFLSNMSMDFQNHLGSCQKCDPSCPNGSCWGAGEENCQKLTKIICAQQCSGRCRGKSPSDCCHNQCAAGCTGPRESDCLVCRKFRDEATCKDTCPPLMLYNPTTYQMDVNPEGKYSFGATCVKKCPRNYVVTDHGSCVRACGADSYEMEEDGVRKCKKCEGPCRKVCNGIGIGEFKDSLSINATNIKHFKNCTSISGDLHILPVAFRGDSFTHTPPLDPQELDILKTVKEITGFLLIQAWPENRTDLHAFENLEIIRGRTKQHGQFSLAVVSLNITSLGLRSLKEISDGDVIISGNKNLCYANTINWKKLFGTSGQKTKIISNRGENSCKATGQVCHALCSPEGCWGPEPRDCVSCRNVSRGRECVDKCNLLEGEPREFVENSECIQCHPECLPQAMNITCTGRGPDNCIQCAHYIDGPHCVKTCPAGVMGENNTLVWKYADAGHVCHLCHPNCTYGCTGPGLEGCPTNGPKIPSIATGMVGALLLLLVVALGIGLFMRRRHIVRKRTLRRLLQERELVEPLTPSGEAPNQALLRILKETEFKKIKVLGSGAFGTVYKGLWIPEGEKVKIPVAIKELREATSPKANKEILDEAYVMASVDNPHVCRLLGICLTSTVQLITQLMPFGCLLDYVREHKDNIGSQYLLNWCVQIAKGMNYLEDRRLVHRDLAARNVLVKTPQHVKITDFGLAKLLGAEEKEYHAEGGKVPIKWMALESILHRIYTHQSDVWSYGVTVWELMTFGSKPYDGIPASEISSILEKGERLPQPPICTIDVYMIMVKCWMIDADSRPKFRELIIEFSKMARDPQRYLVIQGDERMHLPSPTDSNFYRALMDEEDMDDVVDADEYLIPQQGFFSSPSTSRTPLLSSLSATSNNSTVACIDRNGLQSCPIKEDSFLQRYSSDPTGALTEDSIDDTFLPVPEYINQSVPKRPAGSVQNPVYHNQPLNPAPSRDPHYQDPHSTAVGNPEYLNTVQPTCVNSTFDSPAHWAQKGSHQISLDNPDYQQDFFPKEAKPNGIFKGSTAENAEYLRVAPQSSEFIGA
The target of experiment [8] is Follistatin-related protein 3 (Homo sapiens) (UniProt O95633). The experiment is described as follows: FSTL3 binders on small-molecule microarrays, primary screen, biochemical, small-molecule microarray, 635 nm fluorescence (AID 1105).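 Further: score merges emission near 667 nm and signal to noise per printed spot across three slides.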 Conditions: FSTL3 binding, higher = more signal.
Sequence of Follistatin-related protein 3 (Homo sapiens) (O95633 whole entry, looked up): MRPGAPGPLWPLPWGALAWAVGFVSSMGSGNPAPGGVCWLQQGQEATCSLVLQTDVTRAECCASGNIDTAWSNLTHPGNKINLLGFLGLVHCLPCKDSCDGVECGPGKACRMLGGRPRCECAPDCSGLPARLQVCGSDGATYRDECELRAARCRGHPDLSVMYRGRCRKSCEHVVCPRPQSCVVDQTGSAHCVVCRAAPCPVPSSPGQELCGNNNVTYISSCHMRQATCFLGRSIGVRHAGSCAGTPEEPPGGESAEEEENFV
Experiment [9] has as its target Dickkopf-related protein 1 (Homo sapiens) (UniProt O94907). The experiment is described as follows: DKK1 binders on small-molecule microarrays, primary screen, biochemical, small-molecule microarray, 635 nm fluorescence scan (AID 1106).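 Further: score merges emission near 667 nm with signal to noise over three replicate slides.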 The following applies: DKK1 binding, higher = more signal.
Experiment [10] has as its system Inhibin beta A chain (activin A). The experiment is described as follows: INHBA (activin A) binders on microarrays, primary screen, biochemical, small-molecule microarray, 635 nm fluorescence scan (AID 1107).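 Further: mouse activin A protein probed at 4.33 µg/mL on printed slides; score merges bound-protein fluorescence near 667 nm with spot signal-to-noise.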 The following applies: small-molecule microarray binding, higher = more signal.
Experiment [11] deals with Human papillomavirus type 1a protein E7 (residues 44-93). The experiment is described as follows: HPV1a E7 fragment binders on microarrays, primary screen, biochemical, small-molecule microarray, residues 44-93, 635 nm fluorescence (AID 1108).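 Further: E7 fragment applied at 1 µg/mL in TBST for 1 h at 4 C; score combines spot fluorescence with its signal to noise ratio.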 Conditions: small-molecule microarray binding, fluorescence 635 nm; higher = more signal.
A short description of experiment [12]: modulators of HCV replicon luciferase signal, primary screen, HCV replication inhibitor project, Huh7 cells, luciferase reporter (AID 1109).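 Further: huh7 hepatoma cells harbouring a luciferase neomycin HCV replicon reporter; luciferase luminescence as measure of HCV replicon replication; test concentration not given here.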 Conditions: 48 h, higher = more signal. On the technique in general: In antiviral work, replicon cells carry a viral genome segment that copies itself.
Experiment [13] concerns the target Left-right determination factor 2 (Homo sapiens) (UniProt O00292). Put plainly: LEFTY2 binders on small-molecule microarrays, primary screen, biochemical, small-molecule microarray, 635 nm fluorescence scan (AID 1110). Conditions: LEFTY2 binding, higher = more signal.
The target in experiment [14] is Calmodulin-1 (Homo sapiens) (UniProt P0DP23). The experiment is described as follows: CALM1 binders on microarrays, EGTA buffer, profiling panel, biochemical, small-molecule microarray, Cy5-labelled CALM1 (AID 1111).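 Further: labelled calmodulin applied in Tris saline Tween buffer holding calcium plus EGTA and DTT.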 The following applies: Cy5-CALM1 binding fluorescence, higher = more signal.
Experiment [15] has the same target. The experiment is described as follows: calcium-bound CALM1 binders on microarrays, profiling panel, artefact control for SMM control-protein annotation, biochemical, small-molecule microarray, Cy5-labelled CALM1, plus calcium (AID 1112).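 Further: score merges spot fluorescence with signal to noise from triplicate slides.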 Conditions: Cy5-CALM1 binding fluorescence, higher = more signal.
The nature of experiment [16]: small-molecule microarray binders of probe aWnt5a, primary screen, biochemical, biotinylated probe, 635/667 nm fluorescence (AID 1113).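 Further: score merges 667 nm fluorescence intensity with signal-to-noise per printed feature.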 Conditions: higher = more signal.
A short description of experiment [17]: small-molecule microarray binders of probe aShh, primary screen, biochemical, biotinylated probe, 635/667 nm fluorescence (AID 1114).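 Further: probe is biotin-labelled aShh protein from a stem cell growth factor screen; measures binding of labelled protein to compounds printed on the slide; score merges feature fluorescence at 667 nm with signal-to-noise.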 The following applies: higher = more signal.
The nature of experiment [18]: small-molecule microarray binders of probe aNog, primary screen, biochemical, biotinylated probe, 635/667 nm fluorescence (AID 1115).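 Further: probe is biotinylated aNog protein used at 0.15 µg/mL for 1 h at 4 C; z-score combines 667 nm fluorescence of each spot with its signal to noise.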 The following applies: higher = more signal.
Experiment [19] addresses Torsin-1A-interacting protein 1 (Homo sapiens) (UniProt Q5JTV8). The experiment is described as follows: LAP1 binders from COS7 cell lysate, primary screen, small-molecule microarray, 635/667 nm fluorescence (AID 1116). The following applies: COS7-hLAP1 lysate binding, 635 nm fluorescence, higher = more signal.
Experiment [20] addresses Alpha-bungarotoxin (Bungarus multicinctus) (UniProt P60615). Put plainly: alpha-bungarotoxin binders on microarray, profiling panel, artefact control for SMM control protein annotation, biochemical, small-molecule microarray, Alexa647 label, 635/667 nm fluorescence (AID 1117). The following applies: alpha-BTX-A647 binding fluorescence, higher = more signal.

Several values for one entry are separate records, joined by “and”; a condition that tells them apart may be missing. Equal values may be shown once. Activity calls are given as the source filed them.

Sequence of Torsin-1A-interacting protein 1 (Homo sapiens) (Q5JTV8 whole entry, looked up): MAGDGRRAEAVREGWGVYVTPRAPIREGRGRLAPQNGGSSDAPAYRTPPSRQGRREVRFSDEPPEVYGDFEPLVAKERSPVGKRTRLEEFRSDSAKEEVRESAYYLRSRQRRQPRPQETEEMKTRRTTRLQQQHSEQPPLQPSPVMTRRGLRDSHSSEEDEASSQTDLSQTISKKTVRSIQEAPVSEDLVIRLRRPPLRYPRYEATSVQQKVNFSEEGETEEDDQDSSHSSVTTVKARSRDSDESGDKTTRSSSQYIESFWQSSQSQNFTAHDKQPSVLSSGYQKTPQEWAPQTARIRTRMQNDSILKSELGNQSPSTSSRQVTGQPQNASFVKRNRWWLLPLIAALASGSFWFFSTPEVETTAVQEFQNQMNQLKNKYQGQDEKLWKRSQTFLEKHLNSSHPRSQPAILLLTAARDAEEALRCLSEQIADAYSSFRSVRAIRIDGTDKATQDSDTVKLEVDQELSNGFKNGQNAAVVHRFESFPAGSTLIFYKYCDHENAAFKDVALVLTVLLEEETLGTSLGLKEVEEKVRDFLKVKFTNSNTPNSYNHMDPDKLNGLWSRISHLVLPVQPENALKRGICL
Sequence of Alpha-bungarotoxin (Bungarus multicinctus) (P60615 whole entry, looked up): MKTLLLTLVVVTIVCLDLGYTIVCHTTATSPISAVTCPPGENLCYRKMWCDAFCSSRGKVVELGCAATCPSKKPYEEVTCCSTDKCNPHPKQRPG
Sequence of Left-right determination factor 2 (Homo sapiens) (O00292 whole entry, looked up): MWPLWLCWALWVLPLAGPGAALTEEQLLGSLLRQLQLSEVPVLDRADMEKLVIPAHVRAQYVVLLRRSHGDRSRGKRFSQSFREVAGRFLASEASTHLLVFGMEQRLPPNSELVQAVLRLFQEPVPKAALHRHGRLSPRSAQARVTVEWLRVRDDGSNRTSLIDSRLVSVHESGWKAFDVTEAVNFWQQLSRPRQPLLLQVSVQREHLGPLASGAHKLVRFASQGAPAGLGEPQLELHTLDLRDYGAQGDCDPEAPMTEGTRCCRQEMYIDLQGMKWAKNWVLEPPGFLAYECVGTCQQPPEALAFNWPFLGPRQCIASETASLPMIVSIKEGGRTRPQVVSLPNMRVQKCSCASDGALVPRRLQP
Sequence of Dickkopf-related protein 1 (Homo sapiens) (O94907 whole entry, looked up): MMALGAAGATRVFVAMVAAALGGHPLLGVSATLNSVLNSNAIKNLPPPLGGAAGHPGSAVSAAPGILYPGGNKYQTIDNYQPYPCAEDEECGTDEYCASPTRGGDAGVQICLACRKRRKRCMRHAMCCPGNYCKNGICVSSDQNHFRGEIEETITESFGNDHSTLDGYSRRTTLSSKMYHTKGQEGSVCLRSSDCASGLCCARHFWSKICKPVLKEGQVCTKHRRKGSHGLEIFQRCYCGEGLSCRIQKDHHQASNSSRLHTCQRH

Take `C=CCN(C(=O)C(c1cccs1)N(C(=O)/C=C\C(=O)O)C(C)(C)CO)c1ccc(OC)cc1` (stereo not given): the composite z-score was 1.39 and -1.69 in experiment [1]; -0.117 and -0.0312 in experiment [2]; 0.599 and 0.476 in experiment [3]; -0.477 and -0.869 in experiment [5]; -0.41 and -0.514 in experiment [6]; -0.869 and -2.11 in [7]. Also, the composite z-score in [8] was -1.4 and -1.37; in experiment [9], -0.789 and -0.497; in [10], -1.07 and -0.761; in experiment [11] it was -0.759 and -0.652; in experiment [13], -1.77 and -2.47; in [14], 0.459 and -0.933. The composite z-score in experiment [15] was 0.891 and 0.235; in [16] it was -0.0455 and -0.166; in experiment [17], -0.138 and -0.0626; in experiment [18], 0.162 and 0.292; in experiment [19], 0.588 and 1.06; in experiment [20], -2.1 and -1.16. Further, the z-score in experiment [4] is -2.61 (inactive) and -1.39 (inactive); in [12] it was 0.0435 and 2.82.

On to `COC(=O)C1=C(C)N(Cc2ccccc2)C2=C(C(=O)c3ccccc3)[C@H](c3ccccc3)[C@@](O)(C(=O)OC)C(=O)N2[C@@H]1c1ccccc1`, for which the composite z-score in experiment [1] was 0.419 and 0.36; in [2], -0.0581 and -0.208; in [3], -0.178 and -0.433; in experiment [5] it was 0.654 and 0.495; in [6] it was 0.739 and 0.519; in experiment [7], 0.392 and 0.353. Also, the composite z-score in experiment [8] was 0.626 and 0.53; in [9], 0.638 and 0.349; in experiment [10], -0.0471 and -0.0052; in [11] it was 1.15 and 0.774; in experiment [13], 0.32 and 0.577; in [14], 0.046 and -0.136. The composite z-score is -0.373 and -0.51 in [15]; -0.176 and -0.1 in experiment [16]; -0.137 and -0.0626 in experiment [17]; -0.31 and 0.0197 in experiment [18]; 0.202 and 0.17 in experiment [19]; -0.115 and -0.0752 in experiment [20]. Further, the z-score in experiment [4] was -1.7 (inactive) and 0.839 (inactive); in experiment [12], -2.05 and 0.964.

With `CCOC(=O)NN=C1C[C@@H](O)[C@@H](O)[C@@H]2[C@@H]3C(=O)N(Cc4ccccc4)C(=O)[C@@H]3CC[C@@H]12`, the composite z-score in experiment [1] was 0.454; in [2], -0.287; in experiment [3] it was -0.655; in experiment [5], 0.118; in experiment [6] it was 0.304; in [7] it was 0.542. In addition, the composite z-score in experiment [8] is 0.59; in experiment [9], 0.355; in experiment [10], -0.208; in experiment [11], -0.337; in [13], 0.349; in [14] it was -0.546. In addition, the composite z-score in experiment [15] was -0.659; in experiment [16], 0.134; in [17] it was -0.2; in experiment [18], -0.207; in [19], 0.297; in experiment [20], -0.168. Also, the z-score in experiment [4] was 0.477 (inactive); in experiment [12] it was -0.16.

On to `COC(=O)[C@@]1(Cc2ccc(F)cc2)[C@H]2c3cc(C(=O)N4CCCC4)n(Cc4c(CO)[nH]cc(C)c4=O)c3C[C@H]2CN1C(=O)c1ccccc1`, for which the composite z-score was 1.47 and 1.53 in [1]; 2.17 and -0.115 in experiment [2]; 1.29 and 0.955 in experiment [3]; 0.822 and 0.461 in experiment [5]; -0.252 and 0.368 in experiment [6]; 0.704 and -0.2 in experiment [7]. Besides, the composite z-score in experiment [8] is 0.0376 and -0.36; in experiment [9], -0.198 and -0.57; in experiment [10], 1.02 and 1.31; in experiment [11], 0.866 and 0.952; in [13], -0.0537 and -0.837; in experiment [14], 1.41 and 0.252. Besides, the composite z-score was 0.249 and 0.299 in experiment [15]; 1.02 and 0.132 in experiment [16]; 2.2 and 0.182 in [17]; 2.71 and 1.27 in [18]; 0.959 and 1.72 in experiment [19]; 0.234 and -0.124 in experiment [20]. In addition, the z-score was -1.48 (inactive) and -0.107 (inactive) in [4]; -1.31 and -1.38 in [12].
